From PubChem BioAssay
Values without a mark were called inactive. The source made the active and inactive calls. Cut-off read from the data, not from the text of the source, unless noted: active = inhibition above about 28%; inactive = the rest.

Legend:
[1] = StAR promoter reporter inhibitors, counter-screen for LRH-1 inverse agonist project, cell-based, luminescence, high throughput (AID 651611); conditions: StAR promoter luciferase reporter counterscreen, at 3.6 µM, active compounds read high
[2] = molecular target: Nuclear receptor subfamily 5 group A member 2 (Homo sapiens) (UniProt O00482); test: LRH-1 (NR5A2) inverse agonists, retest, confirmation, cell-based, luminescence (AID 651613; in the data active = inhibition above about 42%;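 note: HEK293T cells co-transfected with LRH-1 and StAR promoter luciferase reporter; 0% = vehicle wells and 100% = parental cells lacking receptor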); conditions: cell-based LRH-1 luciferase reporter, inverse agonism; at 3.6 µM; active compounds read high
[3] = molecular target: Steroidogenic factor 1 (Homo sapiens) (UniProt Q13285); test: SF1 (NR5A1) inverse agonists, counter-screen for LRH-1 inverse agonist project, cell-based, luminescence, high throughput (AID 651614; in the data active = inhibition above about 44%;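 note: cells cotransfected with StAR promoter reporter and SF1 expression vector; 0% = vehicle on cells with receptor and 100% = vehicle on cells lacking receptor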); conditions: cell-based SF1 luciferase reporter, at 3.6 µM, active compounds read high
[4] = VP16 transactivation reporter inhibitors, counter-screen for LRH-1 inverse agonist project, cell-based, luminescence, high throughput (AID 651615; in the data active = inhibition above about 33%); conditions: Gal4-VP16 luciferase reporter cells, at 3.6 µM, active compounds read high

Nuclear receptor subfamily 5 group A member 2 (Homo sapiens), sequence (O00482 whole entry, looked up): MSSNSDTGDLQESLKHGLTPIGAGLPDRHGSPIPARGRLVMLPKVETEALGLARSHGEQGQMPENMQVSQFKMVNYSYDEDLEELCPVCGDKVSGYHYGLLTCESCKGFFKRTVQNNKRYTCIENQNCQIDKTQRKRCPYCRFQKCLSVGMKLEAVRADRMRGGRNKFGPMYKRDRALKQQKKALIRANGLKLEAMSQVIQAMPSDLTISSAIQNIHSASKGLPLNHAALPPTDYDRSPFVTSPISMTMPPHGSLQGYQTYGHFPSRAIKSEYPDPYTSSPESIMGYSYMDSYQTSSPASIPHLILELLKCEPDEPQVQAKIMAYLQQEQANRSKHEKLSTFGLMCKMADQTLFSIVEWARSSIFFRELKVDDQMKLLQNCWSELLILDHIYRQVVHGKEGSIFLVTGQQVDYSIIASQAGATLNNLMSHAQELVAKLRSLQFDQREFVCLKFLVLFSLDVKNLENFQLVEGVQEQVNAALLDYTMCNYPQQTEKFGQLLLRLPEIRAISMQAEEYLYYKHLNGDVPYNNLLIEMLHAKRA
Steroidogenic factor 1 (Homo sapiens), sequence (Q13285 whole entry, looked up, the tested form may be a part): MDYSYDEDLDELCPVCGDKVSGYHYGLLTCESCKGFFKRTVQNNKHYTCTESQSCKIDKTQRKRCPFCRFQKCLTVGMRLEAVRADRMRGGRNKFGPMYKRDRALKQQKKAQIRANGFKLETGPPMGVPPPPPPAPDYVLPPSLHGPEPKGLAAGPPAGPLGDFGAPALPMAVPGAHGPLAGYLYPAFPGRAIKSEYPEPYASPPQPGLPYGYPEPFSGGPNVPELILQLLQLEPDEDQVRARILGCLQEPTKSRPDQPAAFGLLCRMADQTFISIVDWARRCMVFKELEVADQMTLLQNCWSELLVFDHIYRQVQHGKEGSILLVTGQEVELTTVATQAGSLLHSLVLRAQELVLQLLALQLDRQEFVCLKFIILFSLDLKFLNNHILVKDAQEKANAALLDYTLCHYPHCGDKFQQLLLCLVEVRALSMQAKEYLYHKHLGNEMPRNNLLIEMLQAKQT

Compound	inhibition [1]	inhibition [2]	inhibition [3]	inhibition [4]
CCc1cc(=O)oc2c(C)c(OCC(=O)NCCCN3CCCC3=O)ccc12	8.43%	52.1% (active)	48.4% (active)	-11.3%
CS(=O)(=O)N1CCCC(c2nc(-c3ccc(S(=O)(=O)NCc4ccccc4)cc3)no2)C1 (stereo not given)	-1.45%	54.5% (active)	52.7% (active)	37.8% (active)
CCN(CC)CC(=O)Nc1ccc(-c2nc3cc(NC(=O)CN(CC)CC)ccc3o2)cc1	-9.81%	42.5% (active)	39.6%	-0.95%
CCOc1ccc(CCNC(=O)COC(=O)CCc2cc(OC)c(OC)c(OC)c2)cc1OCC	2.32%	50.1% (active)	47.2% (active)	2.92%
COc1ccc2nc(N3CCN(C(=O)c4ccc([N+](=O)[O-])o4)CC3)sc2c1	0.52%	64.3% (active)	61.8% (active)	-44.3%
CC(=O)Nc1ccc(NC(=O)COC(=O)c2c(C)nn(-c3ccccc3)c2C)cc1	10.2%	51.6% (active)	50.9% (active)	-22.5%
Cc1ccc(-c2cc(NC=O)c3ncc(-c4cnn(C)c4)n3c2)cc1	50.1% (active)	52% (active)	64.3% (active)	-13.8%
Cc1ccc(NC(=O)CSc2nnc(-c3n[nH]c4ccccc34)n2-c2ccccc2)c(C)c1	3.14%	60.5% (active)	60.3% (active)	4.59%
Cc1ccccc1-c1nnc(SCC(=O)Nc2cccc(C)c2C)o1	-7.62%	24.8%	26.9%	-3.77%
COc1ccc(N2CCN(C(=O)CSc3nc4ccccc4c(=O)[nH]3)CC2)cc1	12.5%	46.8% (active)	27.8%	-12.9%
